These sequences were tested against GRK1 (assay: pooled miR-30 sensor sort-seq; sequence = guide strand). Conditions: shRNA.

In order of falling sensor-assay potency score (higher = more potent):
1. TTGTTCAGCTTCTTGCAGGCAT  0.349
2. TTAAACTTCGCCACTATCCCCT  0.34
3. TTAAGGTCCTTGAAGAGGGGGT  0.091
4. TTCTTGTTCAGCTTCTTGCAGG  -0.533
5. TTTGCGTAGACAGTTTTGGAGT  -0.657
6. TAAACTTCGCCACTATCCCCTC  -0.678
7. TTGTCCAGCAGCACGTTCTCGG  -0.903
8. TTGCCGGTCGCCTTCATCTGGC  -1.21
9. TAGACAGTTTTGGAGTCTGGGA  -1.3

These sequences were tested against GRSF1 in the same assay as above. Conditions: shRNA.

In order of falling sensor-assay potency score (higher = more potent):
1. TTTCTTCTTCTAAACAGTCCAC  -0.0512
2. TCGATTACCAATTTCTTCCCTG  -0.139
3. TATACTTCCACATACCGCTGGC  -0.174
4. TTGAGCATCGCTGCAACAGCAT  -0.486
5. TTCTTCTTCTAAACAGTCCACT  -0.559
6. TAAGGCTTTCTGCACATCCTGC  -0.572
7. TTCTTCTAAACAGTCCACTATG  -0.687
8. TAGCAGTAGGAAAAGATGCGAT  -0.689
9. TCTGCTTGGAAATATCTCGATG  -0.758
10. TTCATGTTCTTCAAAGACCATT  -0.97
11. ATGTATTCCATTCTCACCGTTG  -1.12
12. TTATATACTTAGCAGTAGGAAA  -1.31

What follows are sequences tested against GSTO1 in the same assay as above. Conditions: shRNA.

In order of falling sensor-assay potency score (higher = more potent):
1. TGAGACTGTGGGATCTTCCTTC  0.458
2. TTTCTCACTAGTAAGCAGGGCT  0.254
3. ATATTGATGACTTCATGCCTGA  -0.0136
4. AACTCTAAGATCATCTTCTGGC  -0.0597
5. TTTTCTTAAAGAACCACTCAGG  -0.256
6. TAACTTCATTGCTTCCAGCCGT  -0.351
7. TTATTAGTCAGAACCTCCTCTA  -0.622
8. TCTAAGATCATCTTCTGGCAAG  -0.832
9. TATTAGTCAGAACCTCCTCTAG  -0.847
10. TAGGCCAGCATAGTCTTCTTTA  -0.878
11. TCTAATAAAGCTTCCTACCAAG  -0.981
12. TAGAGATAGAATTGCCACCAAA  -1.16

These sequences were tested against GTF2H5 in the same assay as above. Conditions: shRNA.

In order of rising sensor-assay potency score (higher = more potent):
1. TAACCAATTCTGCTATTACAAA  -1.59
2. ATCAATGTCTTGAATGATGAAC  -1.38
3. AATGATGAACTTCTTCCCCAGG  -1.25
4. TTAATTCACCCACTCGCTCCTG  -0.542
5. TTGAATGATGAACTTCTTCCCC  -0.395
6. TCTGCTATTACAAAGACGTGAG  0.353
7. TAATTCACCCACTCGCTCCTGG  0.481

Reference: the OligoGym collection
